Drawing on PubChem BioAssay (NCI), this text covers growth for nine compounds.

SMILES strings stand for the structures. Compounds without any hit were thinned out: in the full panel of roughly 83,000, 20% have a hit.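 Percent growth is the endpoint: 0 to 100 indicates growth inhibition (40 means 60% inhibition), 0 means no net growth, and negative values indicate cell death.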 A number with no mark means an inactive call. Activity calls are given as the source filed them. How the source made its calls: active means growth percent below 10; inactive means the rest.

Holding throughout (test): NCI-60 one-dose screen, 48 h (100 = growth as untreated, 0 = no growth, -100 = all killed)
One test deals with DU-145 prostate. The note with it: 10 µM unless noted.
Another test concerns K-562 leukemia. The note with it: 10 µM unless noted.
In a further test the test system is MALME-3M melanoma. As to conditions: 10 µM unless noted.
The subject of the next test is MDA-MB-231 breast. The note with it: 10 µM unless noted.
A further test deals with RXF 393 renal. The note with it: 10 µM unless noted.
Another test relates to SF-268 CNS. The note with it: 10 µM unless noted.
Another test concerns SF-295 CNS. The note with it: 10 µM unless noted.
The test system of a further test is SF-539 CNS. The note with it: 10 µM unless noted.
The subject of a further test is UACC-257 melanoma. As to conditions: 10 µM unless noted.
A further test concerns HCT-15 colon. As to conditions: 10 µM unless noted.
The next test deals with HT29 colon. The note with it: 10 µM unless noted.
In a further test the test system is SNB-75 CNS. The note with it: 10 µM unless noted.
A further test deals with SNB-19 CNS. As to conditions: 10 µM unless noted.
The next test relates to U251 CNS. The note with it: 10 µM unless noted.
A further test has as its system PC-3 prostate. The note with it: 10 µM unless noted.
A further test deals with SK-MEL-5 melanoma. As to conditions: 10 µM unless noted.
A further test relates to UACC-62 melanoma. The note with it: 10 µM unless noted.
Another test deals with LOX IMVI melanoma. The note with it: 10 µM.
Another test has as its system SK-MEL-28 melanoma. As to conditions: 10 µM unless noted.

As to `N#CC(=C1SCS1)[N+](=O)[O-]`, the growth with DU-145 prostate was 2.38% (active); in the test with K-562 leukemia it was 28.4%; with MALME-3M melanoma it was 21.4%; with MDA-MB-231 breast, 16%; with RXF 393 renal it was 12.2%; in the test with SF-268 CNS, 34.9%. For the same compound, the growth in the test with SF-295 CNS is 35.9%; with SF-539 CNS, 11.5%; in the test on UACC-257 melanoma, 35.3%; in the test with HCT-15 colon it was 12.3%; in the test with HT29 colon, 1.29% (active); in the test with SNB-75 CNS it was 40.5%. The growth is 41.2% with SNB-19 CNS; 14.4% with U251 CNS; 28.8% in the test with PC-3 prostate; 5.48% (active) with SK-MEL-5 melanoma; 38.1% in the test on UACC-62 melanoma; 17% in the test with LOX IMVI melanoma. Also, in the test with SK-MEL-28 melanoma, the growth was 37.8%.
As for `CSc1nc(C)c(C(=O)CCN2CCN(c3ccccn3)CC2)s1`, the growth with DU-145 prostate was 102%; with K-562 leukemia it was 93.6%; in the test with MALME-3M melanoma, 102%; with MDA-MB-231 breast it was 101%; in the test with RXF 393 renal, 100%; in the test on SF-268 CNS, 102%. For the same compound, the growth was 102% in the test on SF-295 CNS; 99% in the test on SF-539 CNS; 99.7% in the test with UACC-257 melanoma; 97.3% in the test on HCT-15 colon; 102% with HT29 colon; 103% with SNB-75 CNS. Besides, the growth in the test on SNB-19 CNS was 96.1%; in the test with PC-3 prostate it was 94.3%; in the test with SK-MEL-5 melanoma, 101%; in the test with UACC-62 melanoma, 98.7%; in the test with SK-MEL-28 melanoma, 106%.
Turning to `Oc1ccc2ccccc2c1N=Nc1ccccn1`, the growth in the test on DU-145 prostate is 50.2%; with K-562 leukemia it was 15.2%; with MALME-3M melanoma it was 59.7%; with MDA-MB-231 breast, 36.3%; in the test with RXF 393 renal it was 38.3%; with SF-268 CNS, 36%. In addition, the growth is 26.8% in the test on SF-295 CNS; 15.7% in the test on SF-539 CNS; 17.6% in the test with UACC-257 melanoma; 26.9% in the test on HCT-15 colon; 20.9% in the test with HT29 colon; 59.1% in the test with SNB-75 CNS. In addition, the growth with SNB-19 CNS is 53.4%; in the test on SK-MEL-5 melanoma it was 23.7%; in the test on UACC-62 melanoma it was 29.8%; with LOX IMVI melanoma it was 6.2% (active).
As to `Cc1ccc2cccc(OC(=O)Nc3cccc(C(F)(F)F)c3)c2n1`, the growth in the test on DU-145 prostate was 71.1%; in the test with K-562 leukemia, 33.5%; in the test on MALME-3M melanoma, 82%; with MDA-MB-231 breast, 86.6%; in the test on RXF 393 renal it was 95.6%; in the test with SF-268 CNS, 95%. Also, the growth with SF-295 CNS was 6.24% (active); with SF-539 CNS, 96.4%; in the test on UACC-257 melanoma, 87.3%; with HCT-15 colon, 50.9%; in the test with HT29 colon it was 56.2%; in the test with SNB-75 CNS it was 87.5%. Further, the growth was 72.1% with SNB-19 CNS, 86.4% with SK-MEL-5 melanoma, 60.8% in the test with UACC-62 melanoma and 84.6% in the test on SK-MEL-28 melanoma.
For the compound `CCN1/C(=C/C(C)=C/c2sc3ccc4ccccc4c3[n+]2CC)Sc2ccc3ccccc3c21`, the growth is -100% (active) with DU-145 prostate; -23.7% (active) with K-562 leukemia; -87% (active) with MALME-3M melanoma; -82.5% (active) in the test with MDA-MB-231 breast; -88.1% (active) in the test with RXF 393 renal; -91.1% (active) in the test on SF-268 CNS. The growth with SF-295 CNS is -93% (active); in the test on SF-539 CNS, -98.1% (active); in the test on UACC-257 melanoma, -82.2% (active); in the test on HCT-15 colon, -81.8% (active); in the test on HT29 colon, -80.6% (active); in the test with SNB-75 CNS, -94.3% (active). The growth with SNB-19 CNS was -96.5% (active); in the test on U251 CNS, -94.1% (active); in the test on PC-3 prostate, -84% (active); in the test with SK-MEL-5 melanoma, -97.6% (active); with UACC-62 melanoma, -96.6% (active); in the test with LOX IMVI melanoma, -73.9% (active). Also, the growth in the test with SK-MEL-28 melanoma was -98.3% (active).
For the compound `Oc1cc(Cl)ccc1Cc1ccc(Cl)cc1O`, the growth with DU-145 prostate is 90%; with K-562 leukemia it was 37.2%; with MALME-3M melanoma, 32.9%; in the test with MDA-MB-231 breast, 59.7%; in the test on RXF 393 renal it was 73.8%; in the test on SF-268 CNS it was 65.2%. In addition, the growth in the test with SF-295 CNS is 32.3%; in the test with SF-539 CNS it was 56.3%; with UACC-257 melanoma, 58.7%; in the test with HCT-15 colon, 52%; in the test on HT29 colon it was 102%; with SNB-75 CNS, 76.8%. In addition, the growth is 66.1% in the test with SNB-19 CNS; 52.7% in the test with U251 CNS; 43.5% in the test with PC-3 prostate; 11.7% in the test with SK-MEL-5 melanoma; 32.2% in the test on UACC-62 melanoma; 50.6% in the test with LOX IMVI melanoma. Further, the growth in the test on SK-MEL-28 melanoma is 89.3%.
Take `Cc1ccc2c(c1)sc(-c1ccc(N(C)C)cc1)[n+]2C`: the growth in the test with DU-145 prostate was 20.4%; in the test with K-562 leukemia it was -21.7% (active); with MALME-3M melanoma it was 0.435% (active); in the test with MDA-MB-231 breast, 2.82% (active); in the test on RXF 393 renal, 39.7%; with SF-268 CNS, 18.5%. Besides, the growth in the test with SF-295 CNS is -5.75% (active); in the test on SF-539 CNS it was 12.5%; in the test with UACC-257 melanoma, 4.53% (active); with HCT-15 colon, 68.7%; with HT29 colon, 4.16% (active); in the test on SNB-75 CNS it was 14.2%. Further, the growth in the test with SNB-19 CNS is 16.1%; in the test on U251 CNS, -2.09% (active); with SK-MEL-5 melanoma, -76.6% (active); in the test with UACC-62 melanoma, 8.89% (active); in the test on LOX IMVI melanoma, 1.78% (active); with SK-MEL-28 melanoma, 30.8%.
`O=C(CCl)N(c1ccccc1)c1ccccc1`: the growth in the test with DU-145 prostate is 110%; in the test on K-562 leukemia, 105%; with MALME-3M melanoma, 98.6%; in the test on MDA-MB-231 breast, 114%; with RXF 393 renal, 104%; in the test with SF-268 CNS, 105%. The growth in the test with SF-295 CNS was 103%; with SF-539 CNS it was 108%; in the test on UACC-257 melanoma, 94.1%; in the test with HCT-15 colon it was 105%; in the test with HT29 colon, 114%; with SNB-75 CNS, 105%. Also, the growth in the test on U251 CNS is 98.1%; in the test on PC-3 prostate, 91.4%; in the test with SK-MEL-5 melanoma, 99.8%; with UACC-62 melanoma, 95.6%; in the test on LOX IMVI melanoma, -36% (active); in the test on SK-MEL-28 melanoma it was 110%.
Consider `Cc1cc2cccnc2c2ncccc12`, for which the growth in the test on DU-145 prostate is 20.7%; in the test on K-562 leukemia, 14.3%; with MALME-3M melanoma, 49.3%; in the test with MDA-MB-231 breast, 44.2%; with RXF 393 renal, 13.3%; with SF-268 CNS, 15.9%. Moreover, the growth in the test with SF-295 CNS is 28.5%; with SF-539 CNS it was 13%; with UACC-257 melanoma, -1.02% (active); in the test with HCT-15 colon, 37%; in the test with HT29 colon, 19.7%; in the test with SNB-75 CNS it was 2.75% (active). The growth was 34.1% in the test on SNB-19 CNS; 17.2% in the test on U251 CNS; 47.3% in the test on PC-3 prostate; 3.03% (active) in the test on SK-MEL-5 melanoma; 0.859% (active) in the test on UACC-62 melanoma; 14.8% in the test with LOX IMVI melanoma.
